From PubChem BioAssay (NCI)
The panel holds about 79,000 compounds, 15% with a hit somewhere; the sample as a whole holds those more often. Unmarked numbers belong to inactive results. The source made the active and inactive calls. Rule as the data show it: active = growth inhibition above about 70%; inactive = the rest.

Assay: NCI Yeast Anticancer Drug Screen. Data for the mlh1 rad18 strain (AID 175)
Settings: S. cerevisiae mlh1 rad18 strain growth inhibition, hits give high values
Method: Growth inhibition of yeast strains with defined genetic alterations is measured as a screen for potential anti-cancer activity. Selected strains with alterations in DNA damage repair or cell cycle control were exposed to compounds and growth inhibition was measured relative to vehicle treated controls. The strain used in this assay is mlh1 rad18

[1] = at 5.0 µM (retest, dose inferred, filed as 0.5)
[2] = at 50.0 µM (retest, dose inferred, filed as 5.0)

With COc1ccc(C2COc3cc(OC(C)=O)c(OC(C)=O)cc3C2)cc1 (configuration not stated) the growth inhibition [1] was -3%, the growth inhibition [2] was 94% (active) and the growth inhibition (at 50.0 µM) was 96.6% (active).
Compound CC1(C)CCC2(CC1)CC(=O)OC(=O)C2 has a growth inhibition [1] of -145%, a growth inhibition [2] of -117% and a growth inhibition (at 50.0 µM) of 3.95%.
With O=[N+]([O-])C1CCC(C2=CSC3CCCCC3N2)CC1 (configuration not stated) the growth inhibition [1] was -1%, the growth inhibition [2] was 60% and the growth inhibition (at 50.0 µM) was 18%.
In the case of O=C(c1ccc(Oc2ccccc2)cc1)C(C(c1ccccc1)N1CCOCC1)N1CCOCC1 (configuration not stated), the growth inhibition [1] is reported as 20%, the growth inhibition [2] is reported as 60% and the growth inhibition (at 50.0 µM) is reported as 75.4% (active).
In the case of O=C(Nc1ccc(Cl)cc1)NS(=O)(=O)c1ccc2c(c1)CCC2, the growth inhibition [1] is reported as -47%, the growth inhibition [2] is reported as 27% and the growth inhibition (at 50.0 µM) is reported as 45.6%.
In the case of O=C1C=C(c2cccc(-c3ccccc3)c2)CCC1, the growth inhibition [1] is reported as -1%, the growth inhibition [2] is reported as 92% (active) and the growth inhibition (at 50.0 µM) is reported as 96.4% (active).
With CNC(=O)OCCC(OC(=O)NC)C1CCC2C3CC=C4CC(OC(=O)NC)CCC4(C)C3CCC12C (configuration not stated) the growth inhibition [1] was 88% (active), the growth inhibition [2] was 91% (active) and the growth inhibition (at 50.0 µM) was 34.5%.
With CC(C)C[C@H](NC(=O)[C@H](Cc1ccccc1)NC(=O)c1cnccn1)B(O)O the growth inhibition [1] was 55%, the growth inhibition [2] was 79% (active) and the growth inhibition (at 50.0 µM) was 66.7%.
With O=C(N=Nc1cccc(Cl)c1)NNc1cccc(Cl)c1 the growth inhibition [1] was -6%, the growth inhibition [2] was 98% (active) and the growth inhibition (at 50.0 µM) was 85.4% (active).
Work on ON=C1Cc2ccccc2-c2ccccc2C1 yielded a growth inhibition [1] of -3%, a growth inhibition [2] of -2% and a growth inhibition (at 50.0 µM) of 17.1%.
In the case of COc1ccc(C(=O)C(c2ccc(OC)cc2)C2(O)C(=O)Nc3c(Cl)cc(Cl)cc32)cc1 (configuration not stated), the growth inhibition [1] is reported as -18%, the growth inhibition [2] is reported as -18% and the growth inhibition (at 50.0 µM) is reported as 90.7% (active).
With O=C(O)c1c(Br)c(Br)c(Br)c(Br)c1-c1c2ccc(=O)cc-2oc2cc(O)ccc12 the growth inhibition [1] was 94% (active), the growth inhibition [2] was 92% (active) and the growth inhibition (at 50.0 µM) was 83.5% (active).
For CC/C(C)=C1\CCC(CN2CCOCC2)C1=O (configuration not stated), the growth inhibition [1] was 14%, the growth inhibition [2] was 90% (active) and the growth inhibition (at 50.0 µM) was 79.2% (active).
For COc1ccc(C2Oc3ccc(Cl)cc3C=C2[N+](=O)[O-])cc1 (configuration not stated), the growth inhibition [1] was 99% (active), the growth inhibition [2] was 95% (active) and the growth inhibition (at 50.0 µM) was 79% (active).
